Ten compounds from PubChem BioAssay AID1076 (NMMLSC, 2008) can be followed below.

Activity calls are given as the source filed them.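 How the source made its calls: active means cell event count below 40, meaning activity score above 60 where score is 100 minus count; inactive means the rest.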

The nature of one test: cytotoxicity in LNCaP prostate cells – cell-based, cell event count, single point, cytotoxicity control for prostate differentiation activator project, confirmation (AID 1076).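 Further: counts scatter-gated live cells after medium removal discards detached dead cells.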 The conditions noted are these: LNCaP cell loss, flow cytometry event count, 4 d; at 100 µM; stronger effect = lower value. A general note: In flow cytometry, cells or beads pass a laser one at a time.
As to `C[C@H]1CCC/C=C/C2C[C@H](O)CC2[C@H](O)/C=C/C(=O)O1` (stereo not given in full), the cell event count is 23 (active).

With `O=C(COc1ccc2ccccc2c1)N1CCN(C2CCN(Cc3ccccc3)CC2)CC1`, the cell event count is 35 (inactive).

On to `Cc1cc(OCC(=O)O)c2c3c(c(=O)oc2c1)CCCC3`, for which the cell event count was 175 (inactive).

On to `CCn1c(=O)cc(OCC(=O)N2CCC3(CC2)OCCO3)c2ccccc21`, for which the cell event count was 210 (inactive).

Take `CCn1c(=O)cc(OCC(=O)N2CCN(Cc3ccc4c(c3)OCO4)CC2)c2ccccc21`: the cell event count is 12 (inactive).

For the compound `Cc1nc2ccccc2c(=O)n1-c1ccc(F)cc1`, the cell event count was 282 (inactive).

In the case of `Clc1ccc(COC(Cn2ccnc2)c2ccc(Cl)cc2Cl)cc1` (stereo not given), the cell event count is 11 (inactive).

For the compound `Cc1ccc(Cn2c(C)c3cnn(CC(=O)N4CCC5(CC4)OCCO5)c(=O)c3c2C)cc1`, the cell event count is 66 (inactive).

On to `CCOc1ccc(C2SCC(=O)Nc3c2c(=O)[nH]n3C2CCCCCC2)cc1` (stereo not given), for which the cell event count is 18 (inactive).

For `Cc1ccc2c(c1)[C@@H]1CN(C)CC[C@@H]1N2C(=O)Nc1cccc(C(F)(F)F)c1`, the cell event count is 13 (inactive).

The same test, now with this note: LNCaP cell loss, flow cytometry event count, 4 d; event count; at 10 µM; stronger effect = lower value.
`C[C@H]1CCC/C=C/C2C[C@H](O)CC2[C@H](O)/C=C/C(=O)O1` (stereo not given in full) returned a cell event count of 26.

Regarding `O=C(COc1ccc2ccccc2c1)N1CCN(C2CCN(Cc3ccccc3)CC2)CC1`, the cell event count amounted to 324.

`Cc1cc(OCC(=O)O)c2c3c(c(=O)oc2c1)CCCC3` displayed a cell event count of 157.

In turn, `CCn1c(=O)cc(OCC(=O)N2CCC3(CC2)OCCO3)c2ccccc21` gave a cell event count of 411.

`CCn1c(=O)cc(OCC(=O)N2CCN(Cc3ccc4c(c3)OCO4)CC2)c2ccccc21` came in with a cell event count of 240.

As to `Cc1nc2ccccc2c(=O)n1-c1ccc(F)cc1`, the cell event count amounted to 155.

`Clc1ccc(COC(Cn2ccnc2)c2ccc(Cl)cc2Cl)cc1` (stereo not given): the cell event count came out at 82.

As for `Cc1ccc(Cn2c(C)c3cnn(CC(=O)N4CCC5(CC4)OCCO5)c(=O)c3c2C)cc1`, the cell event count was 202.

With `CCOc1ccc(C2SCC(=O)Nc3c2c(=O)[nH]n3C2CCCCCC2)cc1` (stereo not given), the cell event count is 101.

Consider `Cc1ccc2c(c1)[C@@H]1CN(C)CC[C@@H]1N2C(=O)Nc1cccc(C(F)(F)F)c1`, for which the cell event count stood at 122.
